Compound activity from PubChem BioAssay.
Compounds with a hit are over-represented: about 3.5% of the library has one in this group of screens.
Tau FP inhib = tau fibrillization inhibition (FP); P10636; actives 0.39% (n = 280,000); Potency, µM (doses to about 57.7 µM), for inactives: at the top dose activity, negative = inhibition, usual class: inhibitors; K18 P301L tau heparin fibrillization, Alexa594 FP, 6 h; further: nearly all actives have a fitted effect of over 55% in size
Target sequence (P10636 561-689 P618L limits assumed): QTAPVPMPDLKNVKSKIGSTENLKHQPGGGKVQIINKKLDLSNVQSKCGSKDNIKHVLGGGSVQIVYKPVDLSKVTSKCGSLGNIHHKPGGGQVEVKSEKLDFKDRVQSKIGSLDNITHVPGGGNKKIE
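Heparin (20 uM) drove fibril formation of recombinant tau K18 P301L, 15 uM unlabeled with 0.24 uM Alexa 594 label, for 6 hr at 37 C in 100 mM sodium acetate pH 7. Fluorescence polarization (555/632 nm) read 1 hr after 30 uM ThT.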
JMJD2E inh = JMJD2E (human) inhibition; JMJD2E catalytic domain, FDH-coupled NADH fluorescence (FDH is formaldehyde dehydrogenase); Potency, µM (highest dose often 57.1 µM), for the others: at the highest dose activity change, negative = inhibition, actives largely listed as inhibitors; actives 1.6% (n = 230,000); active means well fitted inhibition curve with a large enough effect, not every such curve was filed as active; inconclusive means small, poorly fitted or top-dose-only effect, or another doubt; inactive means no such curve, though single readings can be large or run the other way;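 further: 0% = wells with enzyme and -100% = buffer wells without enzyme; nearly all actives have a fitted effect of over 50% in size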
TRb-SRC2 inh = inhibitors of human thyroid hormone receptor beta-SRC2 interaction; P10828; TRbeta-SRC2 peptide binding, fluorescence polarization; receptor liganded with 1 µM T3; Potency, µM (doses to about 106 µM), inactives show at the top dose activity change, negative = inhibition, hits mostly inhibitors; actives 0.065% (n = 280,000); AID 1469;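 further: plate controls were bound peptide for no effect and peptide without receptor for full effect; nearly all actives have a fitted effect of over 50% in size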
Target sequence (P10828 whole entry, looked up): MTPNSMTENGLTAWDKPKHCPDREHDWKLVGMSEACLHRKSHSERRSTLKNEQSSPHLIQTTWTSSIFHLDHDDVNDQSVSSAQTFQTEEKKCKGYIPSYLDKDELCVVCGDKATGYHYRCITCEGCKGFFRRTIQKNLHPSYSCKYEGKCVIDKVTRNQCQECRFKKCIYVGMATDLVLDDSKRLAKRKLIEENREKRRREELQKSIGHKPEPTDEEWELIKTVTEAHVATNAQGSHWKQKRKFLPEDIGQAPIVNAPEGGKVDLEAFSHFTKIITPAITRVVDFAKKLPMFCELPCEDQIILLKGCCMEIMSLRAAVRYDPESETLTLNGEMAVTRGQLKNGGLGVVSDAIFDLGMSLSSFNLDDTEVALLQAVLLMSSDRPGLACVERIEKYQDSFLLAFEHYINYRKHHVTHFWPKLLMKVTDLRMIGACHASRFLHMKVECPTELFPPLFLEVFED
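Fluorescence polarization of 20 nM Texas Red SRC2 peptide with 0.6 uM human TRb ligand-binding domain, in Tris buffer with 1uM T3 and 5% DMSO. Incubated 5 hr ambient; normalized to unbound and bound controls.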
Tau fluor cs = counter-screen for tau fibril formation inhibitors; tau K18 P301L Alexa594 fluorescence, heparin fibrillization; Potency, µM (series often up to 57.7 µM), for the others: at the highest dose activity change, negative = decrease; actives 0.93% (n = 280,000); AID 1463; further: nearly all actives have a fitted effect of over 55% in size
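Human tau K18 P301L (15 uM unlabeled, 0.24 uM Alexa 594-labeled) in 100 mM sodium acetate pH 7 with 20 uM heparin, 6 hr at 37 C. ThT 30 uM added, 1 hr ambient; Alexa 594 FP and total fluorescence read at 555/632 nm.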
Tau fibril ThT = inhibitors of human tau fibril formation, thioflavin T binding | P10636 | recombinant tau K18 P301L (four-repeat tau fragment), heparin-induced fibrillization, ThT fluorescence | Potency, µM (highest dose often 57.4 µM), without a hit: top-dose activity, negative = inhibition, hits mostly inhibitors | actives 2.1% (n = 270,000); further: nearly all actives have a fitted effect of over 55% in size
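Aggregation was driven by heparin (20 uM final) acting on recombinant tau […] bearing P301L in 100 mM sodium acetate pH 7; fibrils were detected with Thioflavin T.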
TR SRC2 fluor cs = alters Texas Red total fluorescence, flagging assay interference | actives 0.29% (n = 280,000) | Potency, µM (top dose mostly 106 µM), for the others: at the highest dose fluorescence change, negative = quenching | AID 1479 | TRb/SRC2 Texas Red total fluorescence interference; active means well fitted curve in either direction with a large enough effect; inconclusive means small, poorly fitted or top-dose-only effect
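Flags fluorescent or light-absorbing compounds by total fluorescence, S + 2P, at 555 nm excitation and 632 nm emission. Mixture: 20 nM Texas Red SRC2 peptide, 0.6 uM human TRb LBD, 1 uM T3, 5% DMSO; compound exposure 5 h at ambient temperature.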
* marks the source's active call; other numbers are inactive results; ? = inconclusive; · = no result shown; [ ] = another dose, or the depositor's remark. Unless noted, the call rests on the fitted dose curve; in most records, active means well fitted curve in the direction sought with a large enough effect; inconclusive means small, poorly fitted or top-dose-only effect, or another doubt; inactive means no such curve, though single readings can be large; an effect the other way counts as inactive or inconclusive. Unless noted, on the % scale 0 is the no-effect control and ±100 the full control effect; potency means the concentration at half of the fitted maximal effect.

SMILES | Tau FP inhib | JMJD2E inh | TRb-SRC2 inh | Tau fluor cs | Tau fibril ThT | TR SRC2 fluor cs
Cc1cc(-c2nc3ccccc3[nH]2)ccc1N | 11% | ? | -8% | -10% | ? | -6%
O=C(N/N=C/c1ccc(-c2ccccc2[N+](=O)[O-])o1)c1cccnc1 | ? | -28% | -2% | -24% | 7.1µM* | -1%
CCOC(=O)c1[nH]c2ccc(Cl)cc2c1NC(=O)/C=C/c1ccc2c(c1)OCO2 | -12% | ? | 4% | -22% | 11% | -6%
CSc1nsc2nc(=O)c(/C=C3\C=Nc4ccccc43)c(N)n12 | 4% | -2% | -4% | -22% | ? | -7%
CCOC(=O)c1ccc(NC(=S)N2CCSC2c2ccc(OC)cc2)cc1 (stereo unspecified) | 25µM* | -2% | -8%[53 µM] | ? | ? | -3%[53 µM]
COc1ccc(OC)c(NC(=O)c2ccc(-c3cccs3)cc2)c1 | 7% | ? | 3% | -29% | -9% | -5%
NCCNc1ccc([N+](=O)[O-])c(Sc2nc3ccccc3[nH]2)c1 | -5% | -14% | -1% | ? | ? | -2%
N#Cc1c(Nc2ccccc2)s[nH]c1=O | 16µM* | -1% | 1% | ? | · | -4%
CCOc1ccc(C(=O)/C=C/c2ccc(OC)c(OC)c2)cc1 | 0% | ? | -3% | -16% | ? | -3%
COc1ccccc1NC(=O)Nc1ccc(Cl)c(S(=O)(=O)Nc2ccccc2OC)c1 | 28µM* | -4% | 4% | 3.2µM*[quencher] | -6% | -1%
CC1CCN(CC(=O)Nc2ccc(N3CCCCCC3)cc2)CC1 | 6% | 22µM* | -5% | -29% | ? | -1%
COc1cccc(Nc2nc(-c3sc(NC(=O)c4ccccc4)nc3C)cs2)c1 | 8% | ? | 0% | 32µM*[quencher] | 18µM* | -4%
O=C1NN(c2ccccc2)C(=O)/C1=C/c1ccc(Sc2cccc3ccccc23)o1 | ? | -4% | 3% | 14µM*[quencher] | 13µM* | -3%
C#CCOc1ccc(C2C(C(=O)OC)=C(C)NC3=C2C(=O)c2ccccc23)cc1OCC (stereo unspecified) | -4% | · | 1% | 11µM*[quencher] | ? | -2%
CCOc1ccccc1NC(=O)Cc1coc2c(C)c(C)ccc12 | -14% | · | -12%[53 µM] | -17% | ? | 35µM*[quencher]
CN(CC(=O)Nc1cccc2ccccc12)C(=O)/C=C/c1cccs1 | -5% | 19% | 1% | -9% | -13% | -9%
COc1ccc(C2=NN(C(C)=O)C(c3cn(-c4ccccc4)nc3-c3cccs3)C2)cc1 (stereo unspecified) | 3% | · | 2% | -18% | -18% | -1%
Cc1ccc2nc(-c3ccc(NS(C)(=O)=O)cc3)cc(-c3ccccc3)c2c1 | ? | ? | · | ? | -12% | ·
O=C(Nc1ccc(N2CCN(C(=O)c3ccc(Cl)cc3)CC2)cc1)c1ccc2c(c1)OCCO2 | 12% | ? | 0% | ? | ? | -5%
CC(C)CCNC(=O)Nc1ccc2c(c1)N(Cc1ccccc1)C(=O)c1ccccc1S2 | 14µM* | · | -7% | -24% | 10% | 0%
CCc1cc2ccccc2nc1SCC(=O)N1CCN(C(=O)c2ccco2)CC1 | 8% | -2% | -3% | 3% | ? | -1%
CC(C)c1ccc(/C=C/C(=O)n2nnc3ccccc32)cc1 | ? | -7% | -10% | -15% | 20µM* | -2%
O=c1c(C/C=C/c2ccccc2)c(O)ccn1CCc1c[nH]c2ccccc12 | -5% | -2% | 6% | 18µM*[quencher] | -16% | 0%
CN(C)c1ccc(/C=c2\sc3nc(-c4ccccc4)nn3c2=O)cc1 | 2% | 5% | -3% | 3% | -2% | -1%
Oc1ccccc1Nc1nc(NCc2ccco2)c2ccccc2n1 | -10% | -12% | -3% | 18µM*[quencher] | ? | -4%
SMILES | Tau FP inhib | JMJD2E inh | TRb-SRC2 inh | Tau fluor cs | Tau fibril ThT | TR SRC2 fluor cs
COC(=O)c1ccc(N2NC(=O)/C(=C/c3ccc(-c4ccc(Cl)c(C(=O)O)c4)o3)C2=O)cc1 | ? | -26% | 4% | ? | 6.3µM* | -9%
CCN1CCCCC(=N/O)/C(=N/O)CCCC1 | 4% | 9% | 3% | -5% | -8% | -2%
CCCCNc1nc(Oc2ccc(OCC)nn2)nc(N2CCOCC2)n1 | 5% | · | 6% | -2% | 0% | 0%
CC1CC(C)CN(c2oc(-c3ccco3)nc2C#N)C1 (stereo unspecified) | 3% | -1% | -14% | 1% | 4% | -1%
COc1cccc(NC(=O)C(=O)NCC(c2cccnc2)N2CCN(c3ccccc3)CC2)c1 (stereo unspecified) | 4% | · | -17% | -28% | -14% | 100µM*[quencher]
Cc1nc2ccccc2c(=O)n1NCc1cccs1 | -9% | -3% | -3% | -3% | -3% | -8%
CCN1CCN(c2oc(/C=C/c3cc(OC)c(OC)c(OC)c3)nc2C#N)CC1 | 1% | · | 5% | -13% | -14% | -1%
Cc1ccc(N=C2NC(=O)/C(=C/C=C/c3ccco3)S2)cc1 | ? | 25µM* | ? | ? | 6.3µM* | 40µM*[quencher]
Oc1ccc(CN2CCC(Cc3ccccc3)CC2)c2cccnc12 | -4% | ? | -7% | -26% | ? | 0%
Cc1ccc(Nc2nc(-c3ccc(O)c(O)c3)cs2)nc1 | 14% | ? | 7% | 14µM*[quencher] | 10µM* | -5%
O=C(/C=C/c1ccc(Cl)c(Cl)c1)n1cccn1 | ? | 2% | -6% | -11% | 14µM* | 0%
O=C1CC(Nc2ccccc2)C(=O)N1CCc1ccccc1 (stereo unspecified) | 8% | -3% | 2% | -4% | -5% | -3%
CCS(=O)(=O)c1ccc(N=Nc2ccc(O)c3ncccc23)c(OC)c1 | 15% | 14µM* | 10% | ? | ? | -6%
COCc1cc(CN2CCCC2)c(O)c2ncccc12 | -13% | 3.5µM* | 5% | -26% | ? | 3%
O=C(COc1ccccc1)Nc1cccc(-c2nc3cc4ccccc4cc3[nH]2)c1 | ? | ? | 3% | 16µM*[quencher] | ? | -3%
Cc1n[nH]c(C)c1N=Nc1ccc(Br)cc1 | -13% | 8% | 9% | -30% | 11µM* | 1%
O=C(N/N=C/c1ccc(N2CCOCC2)c([N+](=O)[O-])c1)c1ccc(F)cc1 | 9% | 3% | -11% | -29% | 11µM* | -3%
Cc1ccc(C(=O)N/N=C\c2ccc(-c3ccc([N+](=O)[O-])cc3)o2)cn1 | 6% | -15% | 2% | -29% | 3.2µM* | -4%
COc1ccc(-c2cc(=O)c3cc(OC)ccc3o2)cc1 | -3% | 0.71µM* | -3% | -3% | ? | ?
